Laboratory results as given in the antibiotic and cytotoxicity screens of Wong et al. (2023).
Screen size: about 39,000 compounds; about 1,500 (3.8%) were called active. Shown is part of a subset that was picked to be rich in actives.

The molecules below were run on HSkMC (human skeletal muscle cells) (assay: cytotoxicity call (relative viability < 0.9)). Details: 10 µM.

SMILES | cytotoxicity call
C[C@@H]1CN([C@@H](C)CO)C(=O)c2cc(NC(=O)Cc3cn(C)c4ccccc34)ccc2O[C@H]1CN(C)C(=O)Nc1cccc2ccccc12 | inactive
C[C@@H]1CN([C@H](C)CO)S(=O)(=O)c2ccc(C3=CCCC3)cc2O[C@H]1CN(C)S(=O)(=O)c1ccc(F)cc1 | inactive
COc1ccc2c3c(n(c2c1)C)[C@H](CO)N(C[C@]13CCN(CC1)C(=O)c1ccccn1)C(=O)c1ccccn1 | inactive
C[C@H]1CCCCO[C@@H](CN(C)C(=O)c2ccccc2)[C@@H](C)CN([C@@H](C)CO)C(=O)c2cc(NC(=O)Nc3ccc(C(F)(F)F)cc3)ccc2O1 | inactive
COc1cccc2c1C(=O)c1c(O)c3c(c(O)c1C2=O)CC(O)(C(=O)CO)CC3OC1CC(N)C(O)C(C)O1.Cl (stereo not given) | inactive
COc1ccc(C#Cc2ccc([C@H]3[C@@H](CO)N4CCCCN(S(=O)(=O)c5cn(C)cn5)C[C@H]34)cc2)cc1 | active
Cc1noc(C)c1NC(=O)Nc1ccc2c(c1)C(=O)N([C@@H](C)CO)C[C@H](C)[C@H](CN(C)S(=O)(=O)c1ccc(F)cc1)OCCCC[C@@H](C)O2 | inactive
O=C(O)CN(CC(=O)O)Cc1cc2c(-c3ccccc3C(=O)O)c3cc(CN(CC(=O)O)CC(=O)O)c(=O)cc-3oc2cc1O | inactive
COc1ccc(C[C@H](N)C(=O)N[C@H]2[C@@H](O)[C@@H](n3cnc4c(N(C)C)ncnc43)O[C@@H]2CO)cc1 | active
C[C@@H]1CCCCO[C@@H](CN(C)C(=O)Nc2cccc3ccccc23)[C@H](C)CN([C@@H](C)CO)C(=O)c2cc(NS(=O)(=O)c3ccc(Cl)cc3)ccc2O1 | inactive
Cc1ccc(S(=O)(=O)N(C)C[C@@H]2Oc3ncc(C#CC4(O)CCCC4)cc3C(=O)N([C@@H](C)CO)C[C@@H]2C)cc1 | inactive
C/C=C(/C)C(=O)O[C@H]1[C@@H](OC(C)=O)[C@@]2(CO)[C@@H](O)C[C@@]3(C)C(=CC[C@H]4[C@@]5(C)CC[C@@H](O[C@H]6O[C@H](C(=O)O)[C@@H](O[C@H]7O[C@@H](CO)[C@@H](O)[C@@H](O)[C@@H]7O)[C@@H](O)[C@@H]6O[C@H]6O[C@@H](CO)[C@@H](O)[C@@H](O)[C@@H]6O)[C@@](C)(CO)[C@@H]5CC[C@]43C)[C@@H]2CC1(C)C | active
COc1ccc(NC(=O)Nc2ccc3c(c2)C(=O)N([C@@H](C)CO)C[C@H](C)[C@H](CN(C)Cc2ccncc2)OCCCC[C@@H](C)O3)cc1 | inactive
Cc1ccc(S(=O)(=O)N(C)C[C@H]2OCCCC[C@H](C)Oc3ccc(NC(=O)Nc4ccc(C(F)(F)F)cc4)cc3C(=O)N([C@H](C)CO)C[C@H]2C)cc1 | inactive
C[C@@H]1O[C@@H](O[C@H]2[C@H](OC(=O)[C@]34CCC(C)(C)C[C@H]3C3=CC[C@H]5[C@@]6(C)CC[C@H](O[C@@H]7O[C@H](CO)[C@@H](O)[C@H](O)[C@H]7O)C(C)(C)[C@@H]6CC[C@@]5(C)[C@]3(C)C[C@H]4O)OC[C@H](O)[C@@H]2O)[C@H](O)[C@H](O[C@@H]2OC[C@H](O)[C@H](O)[C@H]2O)[C@H]1O[C@@H]1OC[C@@H](O)[C@H](O[C@@H]2OC[C@H](O)[C@H](O)[C@H]2O)[C@H]1O | inactive
C[C@@H]1CN([C@H](C)CO)C(=O)Cc2cc(NC(=O)Nc3ccccc3)ccc2O[C@@H]1CN(C)Cc1ccc(-c2ccccc2)cc1 | active
COCCC(=O)NS(=O)(=O)c1ccccc1 | inactive
Cc1noc(C)c1NC(=O)Nc1ccc2c(c1)C(=O)N([C@@H](C)CO)C[C@H](C)[C@H](CN(C)C(=O)NC(C)C)O2 | inactive
C[C@@H]1CN([C@@H](C)CO)C(=O)c2cccc(NC(=O)Nc3ccc(C(F)(F)F)cc3)c2O[C@@H]1CN(C)C(=O)NC1CCCCC1 | inactive
CC(C)(C)S(=O)N1Cc2cc(C(=O)N[C@@H]3CCN(Cc4ccccc4)C3)nc(-c3cccc(C#CCC4CCCC4)c3)c2[C@H]1CCO (stereo not given in full) | active
O=C(CN1CCOCC1)N[C@@H]1CC[C@H](CCn2cc(C3CC3)nn2)O[C@H]1CO | inactive
C[C@@H]1CN([C@@H](C)CO)C(=O)c2cc(NC(=O)Nc3ccccc3)ccc2O[C@@H](C)CCCCO[C@@H]1CN(C)Cc1ccncc1 | inactive
COc1ccc(-c2cnc3c(c2)C(=O)N([C@@H](C)CO)C[C@@H](C)[C@@H](CN(C)C(=O)Cc2cccnc2)O3)cc1 | inactive
C[C@H](CO)N1C[C@H](C)[C@@H](CN(C)C(=O)Nc2ccc(F)cc2)Oc2ccc(NC(=O)Cn3cnnn3)cc2C1=O | inactive

SMILES | cytotoxicity call
Cc1ccc(S(=O)(=O)Nc2ccc3c(c2)CC(=O)N([C@H](C)CO)C[C@@H](C)[C@@H](CN(C)Cc2ccncc2)O3)cc1 | inactive
O=C(O)CNC(=O)C(=O)O | active
C[C@@H]1CCCCO[C@H](CN(C)Cc2ccncc2)[C@@H](C)CN([C@@H](C)CO)C(=O)c2cc(NC(=O)Nc3cccc4ccccc34)ccc2O1 | inactive
C[C@H](CO)N1C[C@H](C)[C@@H](CN(C)Cc2cccc(C(F)(F)F)c2)OCc2ccccc2-c2c(n(C)c3ccccc23)C1=O | inactive
C[C@@H]1CCCCO[C@@H](CN(C)C(=O)Nc2cccc3ccccc23)[C@H](C)CN([C@H](C)CO)C(=O)c2cc(NS(=O)(=O)c3ccc(F)cc3)ccc2O1 | active
NCc1cccc(-c2ccccc2)c1 | inactive
CCS(=O)(=O)Nc1ccc2c(c1)C(=O)N(C)[C@H]1CC[C@H](CC(=O)N3CCN(C)CC3)O[C@@H]1CO2 | inactive
C[C@H]1CN([C@@H](C)CO)C(=O)c2cccc(NC(=O)Nc3ccccc3)c2O[C@H]1CN(C)Cc1ccc(C(=O)Nc2ccccc2N)cc1 | active
COc1ccccc1S(=O)(=O)N[C@H]1CC[C@H](CCNC(=O)C2CC2)O[C@H]1CO | inactive
Cc1noc(C)c1NC(=O)Nc1ccc2c(c1)CC(=O)N([C@H](C)CO)C[C@@H](C)[C@H](CN(C)S(=O)(=O)c1cn(C)cn1)O2 | inactive
COc1ccc(NC(=O)N(C)C[C@@H]2Oc3ccc(NC(=O)CCCCCC(=O)Nc4ccccc4N)cc3CC(=O)N([C@H](C)CO)C[C@H]2C)cc1 | inactive
COc1ccc(CN(C)C[C@@H]2OCCCC[C@@H](C)Oc3ccc(NC(=O)Nc4ccccc4)cc3C(=O)N([C@H](C)CO)C[C@@H]2C)cc1 | inactive
COc1ccccc1CN(C)C[C@H]1OCc2ccccc2-c2c(n(C)c3ccccc23)C(=O)N([C@H](C)CO)C[C@@H]1C | inactive
Cc1ccc(S(=O)(=O)Nc2ccc3c(c2)C(=O)N([C@H](C)CO)C[C@H](C)[C@@H](CN(C)C(=O)NC(C)C)O3)cc1 | inactive
NC(=O)c1ccc2nc(-c3ccc(C4(N)CCC4)cc3)c(-c3ccccc3)n2n1 | inactive
Cc1ccc(S(=O)(=O)N(C)C[C@@H]2Oc3ccc(NS(=O)(=O)c4c(C)noc4C)cc3CC(=O)N([C@H](C)CO)C[C@H]2C)cc1 | inactive
C[C@@H]1CN([C@H](C)CO)C(=O)c2cc(NC(=O)Nc3ccccc3)ccc2O[C@H]1CN(C)Cc1ccc(Cl)c(Cl)c1 | inactive
CCC(=O)Nc1ccc2c(c1)C(=O)N(C)C[C@H](OC)[C@@H](C)CN(C(=O)CN1CCOCC1)[C@H](C)CO2 | inactive
COc1ccc(NC(=O)N(C)C[C@H]2Oc3ccc(NC(=O)Nc4ccc(C(F)(F)F)cc4)cc3C(=O)N([C@@H](C)CO)C[C@@H]2C)cc1 | inactive
C[C@@H]1CN([C@@H](C)CO)C(=O)c2cc(NC(=O)NC3CCCCC3)ccc2O[C@@H]1CN(C)C(=O)Nc1cccc2ccccc12 | active
Cc1ccc(S(=O)(=O)N(C)C[C@@H]2Oc3ccc(NC(=O)c4ccncc4)cc3C(=O)N([C@H](C)CO)C[C@H]2C)cc1 | inactive
C[C@H]1CN([C@@H](C)CO)C(=O)c2cccc(NC(=O)Nc3ccc(C(F)(F)F)cc3)c2O[C@@H]1CN(C)C(=O)Nc1ccccc1 | inactive
C[C@H]1CN([C@@H](C)CO)C(=O)Cc2cc(NC(=O)Cc3ccccc3)ccc2O[C@@H]1CN(C)Cc1ccc(C(F)(F)F)cc1 | active
CC(C)c1nc(/N=C/N(C)C)nc(=O)n1C | inactive

SMILES | cytotoxicity call
Cc1noc(C)c1NC(=O)N(C)C[C@H]1Oc2c(NC(=O)c3cnccn3)cccc2C(=O)N([C@@H](C)CO)C[C@@H]1C | inactive
O=C(C[C@H]1CC[C@@H](NC(=O)Cc2ccccn2)[C@@H](CO)O1)NCCCN1CCOCC1 | inactive
COc1ccc(NC(=O)N(C)C[C@H]2Oc3ccc(NC(=O)Nc4ccc(C(F)(F)F)cc4)cc3CC(=O)N([C@H](C)CO)C[C@H]2C)cc1 | inactive
O=C(C[C@H]1C[C@H]2c3cc(NC(=O)c4ccc5c(c4)OCO5)ccc3O[C@H]2[C@H](CO)O1)NCc1ccc(Oc2ccccc2)cc1 | active
COc1ccc2c3c([nH]c2c1)[C@H](CO)N(CC1CCCC1)C[C@]13CCN(CC1)C(=O)c1ccc(cc1)F | active
O=C(c1ccc(Cl)cc1)c1coc2c1cc(O)c1ccccc12 | active
CCc1nc2ccc(C(=O)NCCOc3ccc(OC)cc3)cn2c1N(CC)Cc1cccc(Br)c1 | inactive
Cc1noc(C)c1S(=O)(=O)N(C)C[C@@H]1Oc2c(NC(=O)c3cnccn3)cccc2C(=O)N([C@H](C)CO)C[C@@H]1C | inactive
C[C@@H]1CN([C@H](C)CO)C(=O)c2cc(NS(=O)(=O)c3ccccc3)ccc2O[C@@H]1CN(C)S(=O)(=O)c1cccs1 | inactive
C[C@H]1CN([C@@H](C)CO)C(=O)c2cc(NC(=O)Nc3ccc4c(c3)OCO4)ccc2O[C@@H]1CN(C)Cc1ccc(Cl)c(Cl)c1 | inactive
COc1ccc(CN(C)C[C@@H]2Oc3ccc(NC(=O)Nc4cccc5ccccc45)cc3CC(=O)N([C@@H](C)CO)C[C@@H]2C)cc1 | active
C[C@@H]1CCCCO[C@@H](CN(C)C(=O)c2ccccc2)[C@@H](C)CN([C@@H](C)CO)C(=O)c2cc(NC(=O)Nc3ccccc3)ccc2O1 | inactive
COc1ccc(S(=O)(=O)N(C)C[C@@H]2OCCCC[C@H](C)Oc3ccc(NC(=O)Nc4ccc(C(F)(F)F)cc4)cc3C(=O)N([C@@H](C)CO)C[C@H]2C)cc1 | inactive
C[C@@H]1CCCCO[C@H](CN(C)Cc2ccc3c(c2)OCO3)[C@@H](C)CN([C@H](C)CO)C(=O)c2cc(NS(=O)(=O)c3ccccc3)ccc2O1 | inactive
C[C@H](CO)N1C[C@H](C)[C@H](CN(C)Cc2ccc(C(=O)Nc3ccccc3N)cc2)Oc2ccc(NC(=O)Nc3ccc(F)cc3)cc2CC1=O | inactive
C[C@@H]1CN([C@@H](C)CO)C(=O)c2ccccc2-c2ccccc2CO[C@H]1CN(C)C(=O)Nc1ccc(F)cc1 | inactive
O=C(N[C@H](c1ccc2ccccc2n1)c1cccs1)C1CCN(Cc2cccc(C(F)(F)F)c2)CC1 | inactive
COC(=O)C1CCN(S(=O)(=O)c2c(C)n(C)c(=O)n(C)c2=O)CC1 | inactive
Cc1ccc(S(=O)(=O)Nc2ccc3c(c2)C(=O)N([C@@H](C)CO)C[C@H](C)[C@@H](CN(C)Cc2ccc(Cl)c(Cl)c2)OCCCC[C@@H](C)O3)cc1 | active
Cc1ccc(S(=O)(=O)N(C)C[C@@H]2Oc3ccc(NC(=O)Nc4ccc(C(F)(F)F)cc4)cc3CC(=O)N([C@H](C)CO)C[C@H]2C)cc1 | inactive
COc1ccc(S(=O)(=O)Nc2ccc3c(c2)C(=O)N([C@@H](C)CO)C[C@H](C)[C@@H](CN(C)C(=O)Nc2ccc(F)cc2)OCCCC[C@H](C)O3)cc1 | inactive
C[C@H](CO)N1C[C@H](C)[C@H](CN(C)Cc2ccc(C(=O)Nc3ccccc3N)cc2)OCCCC[C@H](C)Oc2ccc(NC(=O)C3CCCCC3)cc2C1=O | inactive
